About 7,900 targets were measured; listed, in parts, are those with a hit and a random draw of the rest. About 0.6% of all pairs of compound and target were hits. Unmarked numbers belong to inactive results.
Experiments:
Assay in all cases: log2 fold change, soluble protein after heating vs DMSO (PISA); higher = thermal stabilisation; K562 cells, 10 uM, 30 min; active = over 0.2 and 3.5 SD of the protein, either way, in both replicates (recomputed)
saracatinib = compound: CN1CCN(CCOc2cc(OC3CCOCC3)c3c(Nc4c(Cl)ccc5c4OCO5)ncnc3c2)CC1 [saracatinib]
Procedure, shortened: (§1)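 Soluble protein was defined as the supernatant after 21,000xg for 90 min. It came from K562 cells at 2×10^6 cells/mL given 10 μM compound for 30 min, heated in aliquots for 3 min across 48°C-58°C, pooled, and extracted in PBS with 0.5% NP-40 at 4°C, and was quantified by TMTpro 16plex LC-MS/MS with equalised channel sums. Thermal stability against control samples, from duplicates, is reported as log2 fold change.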

sotrastaurin = compound: CN1CCN(c2nc(C3=C(c4c[nH]c5ccccc45)C(=O)NC3=O)c3ccccc3n2)CC1 [sotrastaurin]
Procedure, shortened: as §1

alvocidib = compound: CN1CC[C@H](c2c(O)cc(O)c3c(=O)cc(-c4ccccc4Cl)oc23)[C@H](O)C1 [alvocidib]
Procedure, shortened: as §1

Tubastatin A = compound: CN1CCc2c(c3ccccc3n2Cc2ccc(C(=O)NO)cc2)C1 [Tubastatin A]
Procedure, shortened: as §1

[1] = compound: CNC(=O)C1=CC=CC=C1NC2=NC(=NC=C2Cl)NC3=C(C=C(C=C3)N4CCOCC4)OC
Procedure, shortened: as §1

defactinib = compound: CNC(=O)c1ccc(Nc2ncc(C(F)(F)F)c(NCc3nccnc3N(C)S(C)(=O)=O)n2)cc1 [defactinib]
Procedure, shortened: as §1

rucaparib = compound: CNCc1ccc(-c2[nH]c3cc(F)cc4c3c2CCNC4=O)cc1 [rucaparib]
Procedure, shortened: as §1

[2] = compound: CNc1nc(-c2ccc3c(N)n[nH]c3c2)cc(N2C[C@@H](C(=O)NC3CCCCC3)CC[C@H]2C)n1
Procedure, shortened: as §1

encorafenib = compound: COC(=O)N[C@@H](C)CNc1nccc(-c2cn(C(C)C)nc2-c2cc(Cl)cc(NS(C)(=O)=O)c2F)n1 [encorafenib]
Procedure, shortened: as §1

[3] = compound: COC(=O)[C@H](CCSC)NC(=O)C1=C(C=C(C=C1)NC[C@H](CS)N)C2=CC=CC=C2
Procedure, shortened: as §1

[4] = compound: COC1=CC=C(C=C1)CN2C=CC3=C2C=C(C=C3)C(=O)NO
Procedure, shortened: as §1

filanesib = compound: CON(C)C(=O)N1N=C(c2cc(F)ccc2F)S[C@@]1(CCCN)c1ccccc1 [filanesib]
Procedure, shortened: as §1

zotarolimus = compound: CO[C@H]1C[C@@H]2CC[C@@H](C)[C@@](O)(O2)C(=O)C(=O)N2CCCC[C@H]2C(=O)O[C@H]([C@H](C)C[C@@H]2CC[C@H](n3cnnn3)[C@H](OC)C2)CC(=O)[C@H](C)/C=C(\C)[C@@H](O)[C@@H](OC)C(=O)[C@H](C)C[C@H](C)/C=C/C=C/C=C/1C [zotarolimus]
Procedure, shortened: as §1

idasanutlin = compound: COc1cc(C(=O)O)ccc1NC(=O)[C@@H]1N[C@@H](CC(C)(C)C)[C@](C#N)(c2ccc(Cl)cc2F)[C@H]1c1cccc(Cl)c1F [idasanutlin]
Procedure, shortened: as §1

alisertib = compound: COc1cc(Nc2ncc3c(n2)-c2ccc(Cl)cc2C(c2c(F)cccc2OC)=NC3)ccc1C(=O)O [alisertib]
Procedure, shortened: as §1

[5] = compound: COc1cc2nc(-c3cc(F)ccc3O)nc(N[C@@H]3CNC[C@H]3C(C)(C)O)c2cc1OC
Procedure, shortened: as §1

gefitinib = compound: COc1cc2ncnc(Nc3ccc(F)c(Cl)c3)c2cc1OCCCN1CCOCC1 [gefitinib]
Procedure, shortened: as §1

[6] = compound: COc1cccc2cc(-c3nc([C@H]4CC[C@H](C(=O)O)CC4)n4ncnc(N)c34)[nH]c12
Procedure, shortened: as §1

lapatinib = compound: CS(=O)(=O)CCNCc1ccc(-c2ccc3ncnc(Nc4ccc(OCc5cccc(F)c5)c(Cl)c4)c3c2)o1 [lapatinib]
Procedure, shortened: as §1

pictilisib = compound: CS(=O)(=O)N1CCN(Cc2cc3nc(-c4cccc5[nH]ncc45)nc(N4CCOCC4)c3s2)CC1 [pictilisib]
Procedure, shortened: as §1

UniProt P25208, sequence (P25208 whole entry, looked up): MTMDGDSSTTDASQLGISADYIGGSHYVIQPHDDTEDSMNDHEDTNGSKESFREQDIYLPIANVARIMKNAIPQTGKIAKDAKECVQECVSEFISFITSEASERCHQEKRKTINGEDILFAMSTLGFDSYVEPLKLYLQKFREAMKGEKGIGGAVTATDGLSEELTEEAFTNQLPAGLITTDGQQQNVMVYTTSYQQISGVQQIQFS
UniProt O14524, sequence (O14524 whole entry, looked up): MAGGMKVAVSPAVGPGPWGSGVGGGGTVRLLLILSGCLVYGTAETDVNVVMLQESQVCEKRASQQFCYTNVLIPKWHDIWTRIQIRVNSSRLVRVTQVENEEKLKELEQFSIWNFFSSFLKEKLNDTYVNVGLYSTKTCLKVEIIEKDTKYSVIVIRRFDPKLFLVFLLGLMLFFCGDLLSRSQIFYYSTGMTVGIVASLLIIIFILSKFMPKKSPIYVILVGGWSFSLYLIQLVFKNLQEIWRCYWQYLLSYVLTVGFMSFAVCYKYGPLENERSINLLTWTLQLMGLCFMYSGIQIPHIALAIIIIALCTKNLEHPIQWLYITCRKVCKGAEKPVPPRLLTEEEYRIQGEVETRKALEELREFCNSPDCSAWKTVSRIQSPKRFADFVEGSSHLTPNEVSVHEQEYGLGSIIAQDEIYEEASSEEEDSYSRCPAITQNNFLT
UniProt Q8WVJ2, sequence (Q8WVJ2 whole entry, looked up): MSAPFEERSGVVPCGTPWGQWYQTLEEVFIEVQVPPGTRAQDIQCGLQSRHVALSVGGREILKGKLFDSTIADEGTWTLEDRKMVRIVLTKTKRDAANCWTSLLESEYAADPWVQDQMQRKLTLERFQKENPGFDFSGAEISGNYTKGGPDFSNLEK
UniProt O75376, sequence (O75376 whole entry, looked up): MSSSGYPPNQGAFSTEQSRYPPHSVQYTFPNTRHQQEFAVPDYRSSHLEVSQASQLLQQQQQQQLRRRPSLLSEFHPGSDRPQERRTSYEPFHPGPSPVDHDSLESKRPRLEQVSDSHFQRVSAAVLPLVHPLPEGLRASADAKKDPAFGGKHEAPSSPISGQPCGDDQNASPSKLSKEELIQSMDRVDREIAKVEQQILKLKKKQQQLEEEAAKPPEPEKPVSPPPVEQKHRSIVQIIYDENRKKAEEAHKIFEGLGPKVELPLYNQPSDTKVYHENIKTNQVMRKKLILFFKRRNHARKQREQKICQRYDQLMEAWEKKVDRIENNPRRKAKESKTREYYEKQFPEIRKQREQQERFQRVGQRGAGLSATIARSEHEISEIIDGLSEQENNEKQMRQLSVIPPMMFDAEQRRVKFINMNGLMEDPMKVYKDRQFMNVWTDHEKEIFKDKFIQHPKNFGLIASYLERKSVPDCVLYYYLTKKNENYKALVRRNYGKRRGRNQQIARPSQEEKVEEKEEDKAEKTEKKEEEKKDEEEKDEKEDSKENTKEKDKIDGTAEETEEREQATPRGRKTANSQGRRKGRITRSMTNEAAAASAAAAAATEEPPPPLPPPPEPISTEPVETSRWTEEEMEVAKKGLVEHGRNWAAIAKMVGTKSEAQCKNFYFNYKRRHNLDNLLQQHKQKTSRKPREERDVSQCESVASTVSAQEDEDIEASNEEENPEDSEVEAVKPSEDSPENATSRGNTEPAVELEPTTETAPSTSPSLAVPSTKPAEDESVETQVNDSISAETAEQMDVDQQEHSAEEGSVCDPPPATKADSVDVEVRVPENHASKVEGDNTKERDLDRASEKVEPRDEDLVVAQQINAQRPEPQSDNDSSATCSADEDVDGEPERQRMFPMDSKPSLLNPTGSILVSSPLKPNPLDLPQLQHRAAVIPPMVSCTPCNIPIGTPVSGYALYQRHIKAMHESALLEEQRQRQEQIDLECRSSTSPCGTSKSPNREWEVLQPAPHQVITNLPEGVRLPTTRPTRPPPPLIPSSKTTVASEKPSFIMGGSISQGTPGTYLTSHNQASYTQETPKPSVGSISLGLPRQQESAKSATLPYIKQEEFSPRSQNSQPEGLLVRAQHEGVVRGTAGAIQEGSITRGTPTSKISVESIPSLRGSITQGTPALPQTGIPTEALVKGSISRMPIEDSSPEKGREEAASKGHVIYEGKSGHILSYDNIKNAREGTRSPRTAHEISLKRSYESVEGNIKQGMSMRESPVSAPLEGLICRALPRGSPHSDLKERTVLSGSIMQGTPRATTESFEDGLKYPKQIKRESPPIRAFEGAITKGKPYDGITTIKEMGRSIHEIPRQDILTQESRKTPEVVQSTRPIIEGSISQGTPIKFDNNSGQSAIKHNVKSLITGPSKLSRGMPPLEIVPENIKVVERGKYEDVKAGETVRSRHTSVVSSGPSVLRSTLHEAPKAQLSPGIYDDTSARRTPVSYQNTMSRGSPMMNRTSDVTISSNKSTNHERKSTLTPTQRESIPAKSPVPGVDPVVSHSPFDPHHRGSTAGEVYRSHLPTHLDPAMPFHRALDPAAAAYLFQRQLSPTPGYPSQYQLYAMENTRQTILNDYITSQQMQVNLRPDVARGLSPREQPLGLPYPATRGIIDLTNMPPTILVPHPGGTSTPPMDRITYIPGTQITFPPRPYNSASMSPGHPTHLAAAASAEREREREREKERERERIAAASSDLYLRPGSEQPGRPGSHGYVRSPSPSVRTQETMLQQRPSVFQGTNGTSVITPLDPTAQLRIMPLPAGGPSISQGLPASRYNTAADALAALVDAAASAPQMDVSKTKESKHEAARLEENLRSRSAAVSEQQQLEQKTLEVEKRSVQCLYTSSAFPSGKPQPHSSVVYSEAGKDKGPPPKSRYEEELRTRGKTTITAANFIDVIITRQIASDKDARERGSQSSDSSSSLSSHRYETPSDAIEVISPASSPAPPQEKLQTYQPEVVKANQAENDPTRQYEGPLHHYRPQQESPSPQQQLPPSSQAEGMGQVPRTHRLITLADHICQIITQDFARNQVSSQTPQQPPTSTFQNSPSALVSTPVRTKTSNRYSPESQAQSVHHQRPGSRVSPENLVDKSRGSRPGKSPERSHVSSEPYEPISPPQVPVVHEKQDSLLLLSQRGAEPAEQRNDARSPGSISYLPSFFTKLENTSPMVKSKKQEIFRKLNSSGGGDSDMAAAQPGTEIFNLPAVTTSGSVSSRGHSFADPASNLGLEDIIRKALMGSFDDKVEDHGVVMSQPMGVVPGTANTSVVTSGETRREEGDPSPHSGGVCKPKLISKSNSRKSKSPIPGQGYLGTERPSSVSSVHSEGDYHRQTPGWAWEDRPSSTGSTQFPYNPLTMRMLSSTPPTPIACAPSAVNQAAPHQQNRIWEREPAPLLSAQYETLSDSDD
UniProt P49914, sequence (P49914 whole entry, looked up): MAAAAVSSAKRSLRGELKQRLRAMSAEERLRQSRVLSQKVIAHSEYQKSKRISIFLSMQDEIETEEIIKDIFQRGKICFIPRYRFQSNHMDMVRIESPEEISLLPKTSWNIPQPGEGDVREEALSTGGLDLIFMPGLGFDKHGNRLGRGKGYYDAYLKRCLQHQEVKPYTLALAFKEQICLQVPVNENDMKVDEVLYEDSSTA
UniProt Q12986, sequence (Q12986 whole entry, looked up): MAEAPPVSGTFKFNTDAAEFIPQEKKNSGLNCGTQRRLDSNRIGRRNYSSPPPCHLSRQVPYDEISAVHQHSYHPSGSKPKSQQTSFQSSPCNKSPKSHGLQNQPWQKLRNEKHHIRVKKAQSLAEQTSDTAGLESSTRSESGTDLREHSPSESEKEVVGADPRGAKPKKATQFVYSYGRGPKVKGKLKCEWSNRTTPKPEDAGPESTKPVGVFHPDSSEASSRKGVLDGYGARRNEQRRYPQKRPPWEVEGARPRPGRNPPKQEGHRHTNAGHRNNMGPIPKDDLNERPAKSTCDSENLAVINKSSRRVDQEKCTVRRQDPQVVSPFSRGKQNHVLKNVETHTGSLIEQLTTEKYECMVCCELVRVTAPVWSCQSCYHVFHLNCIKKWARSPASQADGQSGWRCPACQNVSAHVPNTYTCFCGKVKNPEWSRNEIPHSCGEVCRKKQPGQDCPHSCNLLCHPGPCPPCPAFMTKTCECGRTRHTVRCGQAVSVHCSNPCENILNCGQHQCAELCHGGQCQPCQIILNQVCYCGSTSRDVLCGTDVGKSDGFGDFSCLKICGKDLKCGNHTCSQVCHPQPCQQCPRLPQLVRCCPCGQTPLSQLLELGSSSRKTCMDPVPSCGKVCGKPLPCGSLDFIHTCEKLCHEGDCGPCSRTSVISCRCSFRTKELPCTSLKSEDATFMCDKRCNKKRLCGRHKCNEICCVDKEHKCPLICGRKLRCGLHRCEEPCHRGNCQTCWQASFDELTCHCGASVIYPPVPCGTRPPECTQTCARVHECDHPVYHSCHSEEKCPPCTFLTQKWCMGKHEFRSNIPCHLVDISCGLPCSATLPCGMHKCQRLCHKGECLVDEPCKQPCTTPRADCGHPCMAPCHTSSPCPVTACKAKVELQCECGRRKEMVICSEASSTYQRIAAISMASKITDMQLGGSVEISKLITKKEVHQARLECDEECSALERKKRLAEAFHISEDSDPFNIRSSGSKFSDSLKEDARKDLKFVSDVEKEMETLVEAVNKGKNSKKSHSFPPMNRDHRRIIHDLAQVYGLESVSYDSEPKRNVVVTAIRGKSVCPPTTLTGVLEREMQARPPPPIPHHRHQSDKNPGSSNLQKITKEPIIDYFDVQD
UniProt Q9H1E3, sequence (Q9H1E3 whole entry, looked up): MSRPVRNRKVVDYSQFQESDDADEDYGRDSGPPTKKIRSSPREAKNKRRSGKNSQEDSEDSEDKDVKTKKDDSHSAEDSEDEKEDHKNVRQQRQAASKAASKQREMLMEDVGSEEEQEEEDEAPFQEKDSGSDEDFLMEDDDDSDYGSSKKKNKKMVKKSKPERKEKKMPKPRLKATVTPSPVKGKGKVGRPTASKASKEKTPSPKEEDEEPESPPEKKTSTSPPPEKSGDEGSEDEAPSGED

| Target | log2 fold change (saracatinib) | log2 fold change (sotrastaurin) | log2 fold change (alvocidib) | log2 fold change (Tubastatin A) | log2 fold change [1] | log2 fold change (defactinib) | log2 fold change (rucaparib) | log2 fold change [2] | log2 fold change (encorafenib) | log2 fold change [3] | log2 fold change [4] | log2 fold change (filanesib) | log2 fold change (zotarolimus) | log2 fold change (idasanutlin) | log2 fold change (alisertib) | log2 fold change [5] | log2 fold change (gefitinib) | log2 fold change [6] | log2 fold change (lapatinib) | log2 fold change (pictilisib) |
| --- | --- | --- | --- | --- | --- | --- | --- | --- | --- | --- | --- | --- | --- | --- | --- | --- | --- | --- | --- | --- |
| MRPS5 (UniProt P82675) | -0.094 | -0.124 | -0.042 | -0.009 | -0.024 | 0.068 | 0.129 | 0.161 | 0.072 | -0.068 | -0.06 | 0.078 | 0.091 | -0.37 (active) | 0.021 | 0.015 | -0.026 | 0.02 | 0.054 | -0.026 |
| NFYB (UniProt P25208) | 0.111 | -0.084 | 0.162 | -0.143 | 0 | -0.001 | -0.099 | -0.019 | -0.051 | 0.03 | 0.245 | -0.036 | -0.024 | 0.066 | -0.097 | -0.047 | 0.039 | 0.02 | 0.078 | -0.155 |
| NFX1 (UniProt Q12986) | -0.246 | -0.09 | 0.08 | -0.001 | 0.014 | 0.009 | 0.269 | -0.237 | -0.01 | 0 | -0.152 | 0.133 | -0.141 | 0.102 | 0.203 | 0.079 | 0.037 | -0.012 | 0.112 | 0.004 |
| NEDD4 isoform 4 (UniProt P46934) | 0.116 | -0.026 | -0.09 | 0.037 | 0.041 | -0.108 | -0.099 | -0.026 | 0.049 | -0.009 | 0.036 | -0.02 | 0.064 | -0.042 | 0.053 | 0.027 | 0.074 | -0.029 | 0.028 | -0.017 |
| MRPL47 (UniProt Q9HD33) | -0.168 | -0.024 | 0.113 | 0.081 | -0.028 | 0.151 | -0.122 | 0.17 | 0.063 | -0.022 | -0.068 | 0.183 | 0.072 | -0.042 | -0.087 | -0.033 | -0.134 | -0.186 | 0.072 | 0.745 (active) |
| NUDCD2 (UniProt Q8WVJ2) | -0.115 | -0.123 | -0.139 | 0.051 | 0.002 | -0.256 | -0.053 | 0 | 0.048 | 0 | 0.072 | -0.016 | 0.065 | 0.075 | -0.011 | 0.117 | 0.083 | -0.018 | -0.038 | 0.014 |
| NOP58 (UniProt Q9Y2X3) | -0.044 | -0.008 | 0.075 | 0.014 | -0.058 | -0.004 | 0.304 | -0.01 | 0.106 | -0.076 | -0.124 | 0.528 (active) | 0.044 | 0.229 | -0.035 | -0.096 | 0.039 | -0.028 | 0.054 | 0.049 |
| MTHFS (UniProt P49914) | -0.023 | -0.017 | -0.078 | 0.043 | 0.065 | -0.053 | 0.013 | -0.004 | 0.007 | 0.014 | 0.032 | -0.023 | -0.02 | -0.006 | -0.065 | 0.041 | 0.053 | 0.052 | 0.028 | 0.016 |
| NEMP1 (UniProt O14524) | -0.001 | -0.012 | -0.015 | -0.002 | -0.111 | 0.021 | 0.026 | -0.045 | -0.039 | 0.053 | -0.041 | -0.247 | -0.021 | 0.034 | -0.084 | -0.487 (active) | -0.021 | 0.006 | 0.001 | -0.02 |
| NUCKS1 (UniProt Q9H1E3) | 0.006 | 0.075 | 0.115 | -0.006 | -0.167 | 0.048 | 0.027 | -0.071 | -0.068 | -0.006 | -0.035 | 0.051 | -0.031 | -0.011 | -0.071 | 0.182 | -0.001 | 0.02 | -0.064 | -0.011 |
| NUP160 (UniProt Q12769) | 0.155 | -0.141 | -0.078 | 0 | 0.004 | -0.11 | 0.019 | -0.018 | 0.038 | 0.003 | -0.043 | -0.003 | 0.017 | 0.004 | -0.076 | -0.068 | 0.033 | 0.037 | 0.057 | -0.021 |
| NA, A0A0B4J2A0 | 0.007 | 0.044 | -0.058 | -0.058 | -0.077 | -0.051 | -0.005 | -0.022 | -0.003 | -0.037 | 0.084 | -0.045 | -0.021 | -0.016 | 0.129 | -0.029 | -0.092 | 0.023 | -0.026 | 0.05 |
| MRPS17 (UniProt Q9Y2R5) | -0.017 | -0.138 | 0.002 | 0.072 | 0.105 | 0.096 | 0.185 | 0.096 | 0.016 | -0.047 | -0.089 | 0.038 | 0.047 | -0.254 | -0.043 | -0.025 | 0.039 | -0.016 | 0.113 | 0.035 |
| NIPSNAP2 (UniProt O75323) | -0.017 | -0.082 | 0.031 | -0.019 | 0.104 | -0.003 | -0.085 | -0.08 | -0.028 | 0.033 | 0.074 | -0.065 | 0.008 | -0.022 | 0.003 | 0.007 | 0.045 | -0.038 | 0.224 (active) | 0.079 |
| NCOR1 (UniProt O75376) | 0.074 | -0.094 | -0.179 | -0.009 | -0.041 | -0.113 | 0.012 | -0.02 | 0 | 0.007 | -0.07 | 0.078 | 0.069 | 0.004 | -0.086 | 0.128 | -0.018 | 0.064 | -0.119 | 0.135 |
| NDUFB10 (UniProt O96000) | -0.027 | 0.008 | -0.013 | -0.022 | -0.012 | -0.016 | 0.012 | -0.004 | -0.005 | -0.029 | 0.044 | -0.025 | 0.006 | -0.035 | -0.021 | -0.047 | 0 | 0.05 | -0.035 | 0.082 |

— the supplement of paper PMC10849652
